Data published in PubChem BioAssay AID463173 (ICCB-Longwood Screening Facility, Harvard Medical School, 2010).
Out of some 52,000 compounds screened, about 4,300 (8.3%) were called active. What follows is part of a selection rich in actives, with near analogues and random picks from the rest. Unmarked numbers belong to inactive results. Cut-off read from the data, not from the text of the source: active = survival mostly below about 52% (no sharp cut-off); inactive = mostly above about 56%.

tested on: DeltatarO mutant; assay: growth inhibition of S. aureus wild type versus tarO mutant, primary screen, teichoic acid synthesis inhibitors, RN4220, OD600 (AID 463173); conditions: OD600, 18 h, active compounds read low, screened at 18.75 µg/mL (by protocol)

Row | SMILES | survival
1 | Cc1cc2cc(CCNS(=O)(=O)c3ccc(Br)cc3)c(=O)[nH]c2cc1C | 48%
2 | Cc1cccn2c(=O)c(/C=C(\C#N)c3nc4ccccc4n3C)c(Oc3ccc(Br)cc3)nc12 | 69%
3 | CCS(=O)(=O)N1CCc2cc(C(=O)Nc3cc(Cl)ccc3C)ccc21 | 72%
4 | Cc1cc2c(cc1S(=O)(=O)NCc1ccc(N(C)C)cc1)OCC(=O)N2 | 80%
5 | COc1ccc(CCC(=O)N2CCc3c([nH]c4ccccc34)C2c2ccc(F)cc2)cc1 (stereo not given) | 83%
6 | COc1ccc(C(=O)Nc2nnc(S(=O)(=O)N3CCCCCC3)s2)cc1OC | 80%
7 | Cc1csc2nc(CCNS(=O)(=O)c3ccccc3)cn12 | 79%
8 | COc1cccc(-n2cc(C(=O)Nc3cccc(C(F)(F)F)c3)c3ccccc3c2=O)c1 | 61%
9 | O=C(c1cc2ccccc2oc1=O)N(Cc1ccc(F)cc1)Cc1ccco1 | 41% (active)
10 | Cc1ccc(Cl)cc1NC(=O)C(=O)NCCc1sc(-c2ccc(F)cc2)nc1C | 90%
11 | CCCCNc1ccc(-c2nc(-c3ccccc3)no2)cc1[N+](=O)[O-] | 72%
12 | CCOc1cc(C(=O)OCc2cc(=O)n3c(C)csc3n2)cc(OCC)c1OCC | -1% (active)
13 | CC(C(=O)Nc1ccc(F)c(Cl)c1)N1Cc2ccccc2C1=O (stereo not given) | 8% (active)
14 | Cc1cc2oc(=O)cc(C)c2c2occ(-c3ccc(Cl)cc3)c12 | 72%
15 | CCC(C)c1ccccc1OCC(=O)Nc1ccc(S(=O)(=O)Nc2cc(C)on2)cc1 (stereo not given) | 80%
16 | O=S1(=O)c2ccccc2N(Cc2ccc(Cl)cc2)c2ccccc21 | 131%
17 | CCCCN(CC)CCCNC(=O)c1cn(CC)c2ccc(S(=O)(=O)N3CCOCC3)cc2c1=O | 89%
18 | CCc1cccc(N2C(=O)CSC23C(=O)Nc2ccccc23)c1 (stereo not given) | 85%
19 | CC(=O)N1c2ccccc2C(=O)C1N1CCN(c2ccccc2F)CC1 (stereo not given) | 90%
20 | CCOc1ccccc1NC(=O)Cn1nnc2sc(-c3ccccc3)cc2c1=O | 39% (active)
21 | O=C(Cn1ncc2c3ccccc3n(Cc3ccccc3)c2c1=O)N1CCCCCC1 | 82%
22 | CN(C(=O)CSc1nc2ccc(NC(=O)COc3ccc(F)cc3)cc2s1)c1ccccc1 | 73%
23 | CC(C)(C)c1ccc(-c2noc(CCC(=O)Nc3cccc(Cl)c3)n2)cc1 | 87%

Row | SMILES | survival
24 | CCOc1ccccc1Nc1sc(C(=O)c2ccccc2)c(N)c1C(=O)NCCc1ccccc1 | 99%
25 | CC(C)c1ccc(C(=O)Nc2ccc(-c3nc4ccccc4s3)c(Cl)c2)cc1 | 216%
26 | CC(=O)c1cccc(NC(=O)c2ccc3nc(Cc4ccccc4)oc3c2)c1 | 63%
27 | COc1ccc2oc(-c3ccc(C)c(NC(=O)CSc4ccc(Cl)cc4)c3)nc2c1 | 51% (active)
28 | Clc1ccccc1CNc1nc2ccccc2c2nc(-c3cccnc3)nn12 | 86%
29 | CCOc1ccccc1NC(=O)c1cc(=O)c2ccc(C)cc2o1 | 44% (active)
30 | COc1ccc(Cl)cc1NC(=O)CSC1=Nc2ccccc2C2=NC(CC(=O)NCc3ccc4c(c3)OCO4)C(=O)N12 (stereo not given) | 87%
31 | Cc1ccc(S(=O)(=O)NC(C)(C)CN2CCCCC2)cc1 | 96%
32 | O=C(NCc1ccc(F)cc1)C(=O)NCC(c1ccco1)S(=O)(=O)c1cccs1 (stereo not given) | 8% (active)
33 | Cc1cc(C)c2oc(-c3cccc(NC(=O)c4cc5ccccc5o4)c3)nc2c1 | 36% (active)
34 | CC(=O)Nc1c(C)nn(-c2ccccc2)c1N1CCC(C(=O)Nc2ccc(F)cc2Cl)CC1 | 76%
35 | CC1CCN(c2nc3nonc3nc2Nc2ccc(F)cc2)CC1 | 78%
36 | COc1ccc(NC(=O)CC2C(=O)N(c3ccc(OC)cc3)C(=O)N2Cc2ccc(OC)c(OC)c2)cc1 (stereo not given) | 131%
37 | Cc1ccc(CSc2nc3ccncc3n2Cc2nc(-c3ccc(Cl)cc3)oc2C)cc1 | 63%
38 | CC1CN(C(=O)Nc2ccc(C(=O)NCCc3ccccc3Cl)cc2)c2ccccc2S1 (stereo not given) | 61%
39 | CCN(C(=O)Cn1c(=O)oc2cc(Cl)ccc21)c1cccc(C(F)(F)F)c1 | 67%
40 | CCOc1cc2c(cc1OCC)C(CC(=O)OC)N(C(=O)Nc1cc(C)cc(C)c1)CC2 (stereo not given) | 83%
41 | COc1cccc(-c2cc(C(=O)NCc3ccc(F)cc3)no2)c1 | 30% (active)
42 | CCc1ccc(OC(=O)c2sc3ncn(Cc4cccc(F)c4)c(=O)c3c2C)cc1 | 115%
43 | COc1ccc(OCC(=O)NCCS(=O)(=O)N2CCN(c3cccc(Cl)c3)CC2)cc1 | 85%
44 | Cc1cc(NS(=O)(=O)c2ccc(NC(=O)COc3ccccc3Br)cc2)no1 | 67%
45 | Cc1cc(C)cc(NC(=O)CCCn2nc(C)c3c(C)n(-c4ccccc4)nc3c2=O)c1 | 80%
46 | O=C(Nc1ccc(OC(F)(F)F)cc1)C(Cc1ccccc1)NS(=O)(=O)c1cccc2nsnc12 (stereo not given) | 49% (active)

Row | SMILES | survival
47 | COc1ccc(Cn2ccc3nc(C)c(C(=O)Nc4cccc(SC)c4)cc3c2=O)cc1 | 95%
48 | Cc1ccnc(NS(=O)(=O)c2ccc(NC(=O)c3nc(SC(C)C)ncc3Cl)cc2)n1 | 58%
49 | CC(=O)c1ccc(NC(=O)COCc2cc(-c3ccc(F)cc3)on2)cc1 | 102%
50 | CCOC(=O)c1c(Nc2ccc(O)cc2)nnc(-c2ccccc2)c1-c1ccccc1 | 95%
51 | COc1ccc(C2CC(=O)c3cc(-c4nc(-c5ccc(Cl)cc5)cs4)c(=O)[nH]c3C2)cc1 (stereo not given) | 167%
52 | CCOc1ccc(-c2cn3c(n2)sc2cc(C(=O)NCCc4ccc(OC)cc4OC)ccc23)cc1 | 40% (active)
53 | COc1ccc(CCNC(=O)c2ccc3c(c2)CCN3S(=O)(=O)c2ccc(C)cc2)cc1OC | 50%
54 | Cc1cc(C)cc(NS(=O)(=O)c2ccc(-n3cccn3)cc2)c1 | 75%
55 | Cc1cccc(NC(=O)Cn2c(=O)ccc3cc(S(=O)(=O)N4CCCC4)ccc32)c1C | 105%
56 | CCCN(CCC)C(=O)Cn1c(=O)n(-c2cccc(C)c2)c(=O)c2c1c1cc(OC)ccc1n2C | 64%
57 | Cc1ccc(OCC(=O)Nc2ccc3nc(SCc4ccccc4)sc3c2)cc1 | 81%
58 | Cc1cccc(NS(=O)(=O)c2ccc3c(c2)[C@H]2C=CC[C@H]2[C@@H](c2ccc(F)cc2)N3)c1 | 39% (active)
59 | Cc1cccc(OCCCSc2nc(-c3ccc(C(C)(C)C)cc3)nc3cc(=O)[nH]n23)c1C | 102%
60 | COc1ccc(NC(=O)c2c(NC(=O)COc3ccccc3)sc3c2CCC(C(C)(C)C)C3)cc1 (stereo not given) | 75%
61 | CCOc1ccc(-n2c(-c3ccc(C)cc3)nc3c(cnn3-c3ccccc3)c2=O)cc1 | 42% (active)
62 | COc1ccc(S(=O)(=O)c2c(SC)nn(Cc3ccccc3C)c2NC(C)=O)cc1 | 55%
63 | COc1ccc(S(=O)(=O)c2cn(C)c3cc(N4CCCCCC4)c(F)cc3c2=O)cc1 | 86%
64 | CC1CCN(S(=O)(=O)c2ccc3c(c2)N(CC(=O)NCCN(C)C)C(=O)CS3)CC1 | 108%
65 | COC(=O)c1sc2cccc(F)c2c1S(=O)(=O)N1CCN(c2ccc(F)cc2)CC1 | 81%
66 | CCc1cc2c(cc3c(=O)n(CC(=O)N4CCC(C)CC4)nc(CC)n32)s1 | 41% (active)
67 | CCOC(=O)c1cc2oc(C)cc2n1CCCN1C(=O)c2ccccc2C1=O | 0% (active)
68 | COc1ccc(Nc2oc(-c3ccc(COc4ccccc4)o3)nc2C#N)cc1 | 100%
69 | CCOc1ccccc1NC(=O)Cn1c(=O)n(Cc2ccccc2)c(=O)c2c(C)c(C)sc21 | 66%

Row | SMILES | survival
70 | CCCCOc1cccc(C(=O)Nc2cccc(-c3nc4ncccc4o3)c2C)c1 | 47%
71 | COc1ccc(OCC(=O)Nc2nnc(S(=O)(=O)N3CCCCCC3)s2)cc1 | 76%
72 | CCC(C(=O)N1CCN(c2ccc(OC)cc2)CC1)n1nc(C)n2c(cc3occc32)c1=O (stereo not given) | 117%
73 | O=C(NCc1ccccc1)c1ccc2nc(CCc3ccccc3)oc2c1 | 0% (active)
74 | Cc1ccc(NC(=O)CCS(=O)(=O)c2ccc3nc(C)sc3c2)cc1 | 34% (active)
75 | CCS(=O)(=O)N1CCc2cc(C(=O)Nc3cccc(Cl)c3C)ccc21 | 86%
76 | CCc1ccccc1NC(=O)N1CC(C)Sc2ccccc21 (stereo not given) | 77%
77 | CN(C)c1ccc(C(CNS(=O)(=O)c2ccc(F)cc2F)N2CCOCC2)cc1 (stereo not given) | 69%
78 | O=C(COc1ccc(Cl)cc1)OCc1cc(=O)n2nc(C3CC3)sc2n1 | 83%
79 | CCOc1ccc(S(=O)(=O)NCCc2sc3nc(-c4ccc(F)cc4)nn3c2C)cc1 | 67%
80 | CCc1cccc(C)c1NC(=O)CSc1nc2ccccc2nc1N1CCOCC1 | 81%
81 | CCNc1ccc(-c2nc(-c3ccccn3)no2)cc1[N+](=O)[O-] | 60%
82 | Cc1cccc(C(=O)Nc2ccc(S(=O)(=O)N3CCC(c4nc5ccccc5s4)CC3)cc2)c1 | 40% (active)
83 | COc1cc(NC(=O)c2cc(-c3cccc(Cl)c3)on2)c(OC)cc1Cl | 61%
84 | Cc1cc(C)cc(NC(=O)C2CCN(S(=O)(=O)c3ccc4c(c3)oc(=O)n4C)CC2)c1 | 95%
85 | CCOc1ccc(CNC(=O)Cn2c(=O)c3cccn3c3ccc(F)cc32)cc1 | 80%
86 | O=C(CN1C(=O)COc2ccc(S(=O)(=O)N3CCCCC3)cc21)NCc1ccc(Cl)cc1 | 64%
87 | CCN(CCCNC(=O)c1cc2cc3cc(C)ccc3nc2s1)c1cccc(C)c1 | 102%
88 | O=C(Nc1sc2c(c1C(=O)NCc1ccco1)CCCC2)c1cc(=O)c2cc(Cl)ccc2o1 | 38% (active)
89 | COc1ccc(S(=O)(=O)c2c(O)c3ccc(C(=O)NCc4ccc(Cl)cc4)cc3[nH]c2=O)cc1 | 89%
90 | COc1ccc(-c2noc(=O)n2Cc2ccccc2)cc1 | 75%
